Screens deposited in PubChem BioAssay by National Center for Advancing Translational Sciences (NCATS).
A selection: hits, their analogues and other compounds. The true share with any hit is near 11%.
HttQ103 aggreg = qHTS Multiplex Assay to Identify Dual Action Probes in a Cell Model of Huntington: Aggregate Formation (GFP); AID 1688, 2009; PC12 HttQ103-GFP aggregates, Acumen cytometry, 40 h; 220,000 tested, 1.1% active; Potency, µM (highest dose often 46.1 µM), without a hit: top-dose activity change, negative = inhibition, actives largely listed as inhibitors; note: potency is the fitted concentration of half-maximal effect; % is set by controls: 0 for no effect and ±100 for the full control effect; nearly all actives have a fitted effect of over 60% in size
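Inducible Q103 Huntingtin exon 1–GFP PC12 line, 1500 cells/well in phenol red free DMEM with 5% equine and 5% calf serum. Tebufenozide 100 nM induced expression; compounds titrated; aggregates quantified by cytometry.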
HPGD block = qHTS Assay for Inhibitors of HPGD (15-Hydroxyprostaglandin Dehydrogenase). 15-hydroxyprostaglandin dehydrogenase [NAD(+)] (Homo sapiens), P15428. purified HPGD, NADH fluorescence kinetic, PGE2 substrate. Potency, µM, without a hit: at the highest dose activity change, negative = inhibition, usual class: inhibitors. 150,000 tested, 4.3% active. AID 894, 2007; active = well fitted inhibition curve with a large enough effect, not every such curve was filed as active; inconclusive = small, poorly fitted or top-dose-only effect, or another doubt; inactive = no such curve, though single readings can be large or run the other way; note: potency is the fitted concentration of half-maximal effect; % is set by controls: 0 for no effect and ±100 for the full control effect
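NADH formation kinetics: reaction with 30 uM PGE2 and 1 mM NAD+ (final), 20 nM enzyme, Tris-HCl pH 8 with Tween 20, after 15 min compound preincubation at room temperature. Fluorescence change, last versus first of five reads.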
HTT ATP protect = qHTS Multiplex Assay to Identify Dual Action Probes in a Cell Model of Huntington: Cytoprotection (ATP) | PC12 HTT-Q103 induced, cytoprotection, ATP luminescence, 40 h | Potency, µM (titrated, usually from 56.4 µM), inactives show cytoprotection (ATP increase), hits mostly activators | 230,000 tested, 0.14% active | AID 1471, 2008; note: potency is the fitted concentration of half-maximal effect; % of control where 0% means no effect; nearly all actives have a fitted effect of over 45% in size
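Huntington model: PC12 line, ecdysone-inducible HTTQ103 exon1–GFP, tebufenozide 100 nM. Test articles in a dose series. Endpoint luminescence from cellular ATP.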
ALDH1A1 block = qHTS Assay for Inhibitors of Aldehyde Dehydrogenase 1 (ALDH1A1) | 220,000 tested, 7.3% active | Purified ALDH1A1, NADH fluorescence, propionaldehyde substrate | AID 1030, 2008 | Potency, µM (titrated, usually from 75.3 µM), for the others: top-dose activity, negative = inhibition, usual class: inhibitors; active = well fitted inhibition curve with a large enough effect, not every such curve was filed as active; inconclusive = small, poorly fitted or top-dose-only effect, or another doubt; inactive = no such curve, though single readings can be large or run the other way;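 note: potency is the fitted concentration of half-maximal effect; plate controls were no enzyme wells and a reference inhibitor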
Target sequence (P00352 whole entry, looked up): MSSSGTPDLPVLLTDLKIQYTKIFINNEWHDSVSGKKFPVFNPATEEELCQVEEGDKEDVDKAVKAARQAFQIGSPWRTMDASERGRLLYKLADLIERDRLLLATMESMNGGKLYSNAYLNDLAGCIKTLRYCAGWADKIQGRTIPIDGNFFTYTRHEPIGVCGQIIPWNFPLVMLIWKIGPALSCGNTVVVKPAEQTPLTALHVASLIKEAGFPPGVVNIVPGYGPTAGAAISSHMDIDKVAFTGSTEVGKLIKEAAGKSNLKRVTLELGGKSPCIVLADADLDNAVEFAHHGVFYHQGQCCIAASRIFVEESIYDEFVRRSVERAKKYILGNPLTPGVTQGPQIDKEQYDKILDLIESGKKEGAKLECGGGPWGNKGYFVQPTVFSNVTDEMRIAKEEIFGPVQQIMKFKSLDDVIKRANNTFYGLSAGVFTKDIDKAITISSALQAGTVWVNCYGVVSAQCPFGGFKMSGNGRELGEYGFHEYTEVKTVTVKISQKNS
PNC assembly inh = High Content Assay for Compounds that inhibit the Assembly of the Perinucleolar Compartment; PC3M PTB-GFP, PNC prevalence imaging, 16 h; active compounds read low; activity change (PNC), negative = inhibition, % at 10 µM; 140,000 tested, 3.1% active; AID 2417, 2010;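 active = readout at or below -70, meaning at least 70% loss of cells showing the perinucleolar compartment, a nuclear body marking cancer cells; inconclusive = readout between -30 and a set limit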;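 note: plate controls were DMSO wells for no effect and camptothecin positive control wells for full effect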
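PC3M cells stably expressing PTB-GFP, 750–1000 cells/well, treated 16 h at 37 °C with compound (23 nl of library stock), in duplicate. After paraformaldehyde fixation and Hoechst stain, imaged at 20x; PNC prevalence scored by image analysis.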
CBFb RUNX1 block = qHTS Assay for Compounds Blocking the Interaction Between CBF-beta and RUNX1 for the Treatment of Acute Myeloid Leukemia | Runt-related transcription factor 1 (Homo sapiens) + Core-binding factor subunit beta … | Potency, µM (doses to about 59.8 µM), for the others: at the top dose activity, negative = inhibition, most hits filed as inhibitors | 230,000 tested, under 10 active | AlphaScreen CBFb-His/RUNX1-biotin binding, biochemical | AID 1477, 2009; note: % of control where 0% means no effect
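Read-out: AlphaScreen. Format: His-CBF-beta with biotinylated RUNX1 (30 nM each) preincubated 20 min, compound 15 min, Ni-chelate plus streptavidin beads 90 min; room temperature throughout.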
* hit, by the source's call; ? = inconclusive; / = no result shown; ! = a repeat was not active; [ ] = dose if it differs, or a comment. Unless noted, calls come from the whole dose curve; as a rule, active = well fitted curve in the direction sought with a large enough effect; inconclusive = small, poorly fitted or top-dose-only effect, or another doubt; inactive = no such curve, though single readings can be large; an effect the other way counts as inactive or inconclusive.

SMILES | HttQ103 aggreg | HPGD block | HTT ATP protect | ALDH1A1 block | PNC assembly inh | CBFb RUNX1 block
C=C(C(C)=O)C(O)c1ccco1 (configuration not stated) | / | -6.7% | / | ? | / | -2.3%
O=C(CCN1CCOCC1)NNC(=S)NC(=O)c1ccc(Br)cc1 | -23.1% | / | -50.0% | ? | / | -6.7%
C[C@@H]1C[C@H](C)CN(S(=O)(=O)c2cc(Cl)c(Oc3ccc([N+](=O)[O-])cc3Cl)c(Cl)c2)C1 | / | -1.1% | 6.1%[10 µM] | -5.8%[13.5 µM] | / | /
CCn1c2ccc(C)cc2c2nc3cc(C(=O)O)ccc3nc21 | 17.4% | ? | 14.8%[10 µM] | -10.5% | 2.6 | 0.1%
CCN(CC(=O)NCc1ccc(F)cc1)CC(=O)Nc1ccc(S(=O)(=O)N2CCCC2)cc1 | -13.4% | / | -10.4% | 11.2µM* | / | 12.4%
CCCSc1nsc(NC(=O)C(c2ccccc2)c2ccccc2)n1 | 5.01µM* | -27.1% | -76.8%[10 µM] | -15.7% | ? | 2.5%
CCOc1ccc(C2C(C#N)=C(N)Oc3cc(C)n(CCN4CCOCC4)c(=O)c32)cc1OCC (configuration not stated) | 2.8% | 0.3% | -1.8% | -1.4% | 29.1 | 6.2%
CNc1nc(-c2ccc3c(c2)CCN3C(=O)c2ccccc2F)cs1 | 18.6%[9.22 µM] | / | -13.4%[10 µM] | 25.1µM* | / | -15.9%
COC(=O)c1cc(NC(=O)CSc2nc(C)cc(=O)[nH]2)cc(C(=O)OC)c1 | -16.8% | 14.1µM* | 20.6% | 1.1% | 34.9 | 18.0%
COCCNC(=O)[C@H](C)/C=C/C(NC(=O)OCc1ccccc1)c1ccc(C(=O)OC)cc1 (some centres not stated) | / | -13.2% | 2.8% | ? | / | 4.9%
Cc1cc(C(=O)N2CCCCCC2)cs1 | -1.6% | 0.447µM* | -5.4%[0.074 µM] | -4.5% | -124.4* | 10.2%
O=C(CCN1CCCCC1)NCC1OCCc2ccccc21 (configuration not stated) | -22.1% | -5.8% | 4.7% | 4.0% | 22.4 | 6.7%
C=CCOC(=O)NC(c1ccc(F)c(F)c1)C(C(=O)CCl)C(=O)OC (configuration not stated) | / | -22.2% | -21.8% | 10µM* | / | -3.6%
N#CCc1ccccc1[N+](=O)[O-] | / | 8.91µM* | 17.3% | 25.1µM* | / | 7.6%[21.7 µM]
O=C1c2ccccc2C(=O)C12OC2c1ccc(Cl)cc1Cl (configuration not stated) | 25.1µM* | -18.2% | 26.8%[10 µM] | 25.1µM* | -23.8 | -0.8%
COC(=O)C1=C[C@@H](C(=O)OC)C2C3=C(C(=O)[C@@]2(C)NC(=O)c2ccccc2)[C@H](C)[C@@H]2C(=O)N(C)C(=O)[C@@H]2[C@@H]3C1 (some centres not stated) | / | / | / | / | / | 3.4%
O=C(CCN1C(=O)C2C3C=CC(C3)C2C1=O)NCCc1ccccc1Cl (configuration not stated) | 13.7% | -12.9% | 6.9%[10 µM] | 8.91µM* | 15.6 | 11.2%
Cc1cc(N2CCN(C)CC2)nc2ccc(NC(=S)N3CCN(c4ccccn4)CC3)cc12 | 16.0% | / | 10.7% | 12.6µM* | / | -9.3%
COc1ccc(NC(=S)NNC(=O)CNc2ccc(Cl)cc2)cc1 | 0.0% | / | -0.8%[10 µM] | 10µM* | / | -28.2%
O=C1C(C2=C(O)c3ccccc3C2=O)=Nc2ccccc21 | -26.0% | -18.1% | -27.9% | 1.26µM* | 31.0 | -20.5%
CN(C)c1cc[n+](CC(=O)c2ccc(OC(F)F)cc2)cc1 | -8.1%[9.22 µM] | / | 1.6%[10 µM] | / | / | 3.6%
O=C(NC(=S)Nc1ccc(Cc2ccncc2)cc1)c1ccccc1Cl | 0.5% | / | 7.0%[10 µM] | ? | 54.8 | -5.1%
Cn1cnc2nc(NCCO)nc(NCc3ccccc3)c21 | / | / | -39.2% | -8.5% | / | 7.7%
COC(=O)[C@@]1(Cc2ccc(OC)cc2)[C@H]2c3cc(C(=O)N(C)C)n(CCF)c3C[C@H]2CN1C(=O)c1ccccc1 | / | -2.2% | 18.9% | -2.8% | / | 16.0%
